The numbers were not newly measured in PubChem BioAssay AID977608, which cites them from elsewhere.

Structures are written as SMILES. Among all 4,300 compounds or so, about 4,300 (100%) were called active. No cut-off is given here; in the data, nearly all actives have IC50 up to about 1400 µM. The set was probably picked from earlier hits. This is one part of the list. *1 amine or outer side, *2 acyl side, *3 side chain or, on linkers, in order; H or OH if unused. Where a SMILES comes first, the peptide text is derived from it. Square brackets hold non-standard residues; d marks the D form. Residues, ends and D or L forms follow the SMILES beside them. Side-chain parts run from the residue outwards. Peptide text beside a SMILES is read from it. [ ]: non-standard residue; d: D form. The star is where a group is joined. N(2S-NH-3-Ph-propyl)Phe = O=C([C@H](Cc1ccccc1)N(C[C@H](Cc1ccccc1)N[*:3])[*:1])[*:2]; Orn(CH(NH2)2) = NC(N)NCCC[C@H](N)C(=O)O; X1 = CC(N)NCCC[C@H](N)C(=O)*; Nle = CCCC[C@H](N)C(=O)O

A short description of the data set: protein-ligand inhibition affinities from structures – PDB-derived complexes (AID 977608).
Where [1] appears, read: literature IC50, protein: metallodependent class II fructose-1,6-bisphosphate aldolase (FBA-tb), PDB entry 4a22 unless noted.

The term IC50 denotes the concentration that gives 50% inhibition. For `COCCN/C=C1/C(=O)N(C)c2ccc(C(F)(F)F)cc2N(c2ccccc2)C1=O`, the IC50 under setting [1] was 890 nM [literature IC50, protein: HIV-1 capsid protein (N-terminal domain), PDB entry 4inb] (active).

With `C[N+](C)(C)CCCP(O)O`, the IC50 under setting [1] was 520 nM [literature IC50, protein: human gamma-butyrobetaine hydroxylase, PDB entry 4bgk] (active).

Regarding `O=C(O)c1ccc2cccc(O)c2n1`, under setting [1], the half-inhibitory concentration (IC50) is 10000 nM [literature IC50, protein: M. tuberculosis's class IIa fructose 1,6-bisphosphate aldolase, MtFBA, PDB entry 4lv4] (active).

Turning to `c1csc(-c2cc(CNC34CC5CC(CC(C5)C3)C4)no2)c1`, under setting [1], the IC50 is 16000 nM [literature IC50, protein: Membrane ion channel M2, PDB entry 2ly0] (active).

As for `COCN1CCC(C(N)=O)CC1`, under setting [1], the IC50 was 300000 nM [literature IC50, protein: ACETYLCHOLINESTERASE, PDB entry 3zlv] (active).

Turning to `Cc1cc(S(=O)(=O)N(Cc2ccccc2)[C@H](C)C(=O)NO)ccc1F`, the IC50 under setting [1] was 15200 nM [literature IC50, PDB entry 4pkr] (active).

Take `Cc1cc(S(=O)(=O)N(Cc2ccc([N+](=O)[O-])cc2)[C@H](C)C(=O)NO)ccc1F`: the IC50 under setting [1] was 14900 nM [literature IC50, PDB entry 4pkt] (active).

In the case of `Cc1cc(S(=O)(=O)N(Cc2cccc(N)c2)[C@H](C)C(=O)NO)ccc1F`, the IC50 under setting [1] is 30000 nM [literature IC50, PDB entry 4pku] (active).

For `Cc1cc(S(=O)(=O)N(Cc2ccc(CN)cc2)[C@H](C)C(=O)NO)ccc1F`, the IC50 under setting [1] is 5600 nM [literature IC50, PDB entry 4pkv] (active).

As for `Cc1cc(S(=O)(=O)N(Cc2cccnc2)[C@H](C)C(=O)NO)ccc1F`, the half-inhibitory concentration (IC50) under setting [1] is 15200 nM [literature IC50, PDB entry 4pks] (active).

On to `FC(F)(F)c1nc2ccccc2[nH]1`, for which the IC50 under setting [1] was 138 µM [literature IC50, protein: 3-OXOACYL-[ACYL-CARRIER-PROTEIN] REDUCTASE FABG, PDB entry 4bnt] (active).

With `CCOC(=O)CC[C@H](C[C@@H]1CCNC1=O)NC(=O)[C@@H](CC(=O)[C@@H](NC(=O)c1cc(C)on1)C(C)C)Cc1ccc(F)cc1`, the IC50 under setting [1] was 1670 nM [literature IC50, protein: 3C proteinase, PDB entry 4ght] (active).

`O=C(CO[P+](O)(O)O)N(O)CCCCO[P+](O)(O)O`: the IC50 under setting [1] was 3.2 nM (active).

Take `CCC(CC)O[C@@H]1C[C@H](C(=O)O)C[C@H](N)[C@H]1NC(C)=O`: the IC50 is 0.84 nM (active) (literature IC50, protein: Neuraminidase7, PDB entry 4qn7) and 215000 nM (active) (literature IC50, protein: Neuraminidase, PDB entry 4mww).

For `CCC(CC)O[C@@H]1CC(C(=O)O)=C[C@H](N)[C@@H]1NC(C)=O`, under setting [1], the IC50 is 0.9 nM [literature IC50, protein: Influenza Neuraminidase H3N8, PDB entry 4m3m] (active).

For the compound `CCC(CC)O[C@@H]1C[C@@H](C(=O)O)C[C@H](N)[C@H]1NC(C)=O`, under setting [1], the IC50 is 0.79 nM [literature IC50, protein: Neuraminidase, PDB entry 4mwq] (active).

`CCC(CC)O[C@@H]1CC(C(=O)O)C[C@H](N)[C@H]1NC(C)=O` (stereo not given in full): the IC50 under setting [1] was 0.5 nM [literature IC50, protein: Neuraminidase, PDB entry 4hzx] (active).

Consider `Nc1c2c(nc3cc(Cl)ccc13)C[C@H]1C=C(CCCCn3cc(CO)nn3)C[C@@H]2C1`, for which, under setting [1], the IC50 is 0.43 nM [literature IC50, protein: ACETYLCHOLINESTERASE, PDB entry 4a16] (active).

With `Nc1c2c(nc3cc(Cl)ccc13)C[C@H]1C=C(CCO)C[C@@H]2C1`, under setting [1], the IC50 is 1.1 nM [literature IC50, protein: ACETYLCHOLINESTERASE, PDB entry 4bdt] (active).

As to `O=C(O)Cc1cc(=O)oc2c(O)c(O)ccc12`, under setting [1], the IC50 was 4800 nM [literature IC50, protein: Reverse transcriptase/ribonuclease H RT RNase H, PDB entry 4qag] (active).

As for `CC[C@H](C)[C@H]1NC(=O)[C@@H](NC(=O)[C@H](C)[C@H](O)C(C)C)[C@@H](C)OC(=O)[C@@H]2COC(=O)CNC(=O)/C=C/[C@]3(CO3)[C@@H](C)Oc3ccc(cc3)[C@H](NC1=O)C(=O)N(C)[C@@H](Cc1ccccc1)C(=O)N[C@H]([C@@H](C)O)C(=O)N2`, the 50% inhibitory concentration (IC50) under setting [1] was 200 nM [literature IC50, protein: Escherichia coli RNA polymerase, PDB entry 4mex] (active).

Take `C[C@H](N)C(=O)N[C@@H](C)C(=O)N[C@@H](C)C(=O)O`: the IC50 under setting [1] was 340000 nM [literature IC50, protein: DI-OR TRIPEPTIDE\:H+ SYMPORTER, PDB entry 4d2d] (active).

Turning to `C[C@@]1(O)CCN2C(=O)CCc3cccc1c32`, the IC50 under setting [1] is 198000 nM [literature IC50, protein: DUAL SPECIFICITY MITOGEN-ACTIVATED PROTEIN KINASE KINASE 1, PDB entry 3zlw] (active).

With `Oc1cc(Cl)ccc1Oc1ccc(Cl)cc1Cl`, the IC50 under setting [1] was 54.7 µM [literature IC50, protein: Enoyl-[acyl-carrier-protein] reductase hERG, PDB entry 4w9n] (active).

Take `Nc1nc2nc(C(=O)NCCNC(=O)Nc3ccccc3)cnc2c(=O)[nH]1`: the IC50 under setting [1] was 209000 nM [literature IC50, PDB entry 4mx1] (active).

With `Nc1nc2nc(C(=O)NCCNC(=O)O)cnc2c(=O)[nH]1`, the IC50 under setting [1] is 28000 nM [literature IC50, PDB entry 4mx5] (active).

For `NCCCCC[C@@H](C[SeH5])C(=O)O`, the IC50 under setting [1] is 2 nM [literature IC50, protein: Carboxypeptidase B, PDB entry 3wc5] (active).

Regarding `CCCC[C@H](NC(=O)[C@H](C)NC(=O)[C@H](CCC(=O)O)NC(=O)[C@H](Cc1ccccc1)NC[C@H](Cc1ccccc1)NC(=O)[C@@H](NC(=O)[C@@H](N)CCCNC(C)N)C(C)C)C(=O)O` (stereo partly drawn) (H-[N(2S-NH-3-Ph-propyl)Phe]([Val-X1])EA[Nle]-OH), the IC50 under setting [1] is 142 nM [literature IC50, protein: HIV-1 PROTEASE (Q7K, L10I, D25N, M36V, M46L, I54V, I62V, L63P, A71V, V82T, I84V, L90M mutation), PDB entry 4gye] (active).

In the case of `Nc1ncnc2c1ncn2[C@@H]1O[C@H](CO[P+](=O)O[C@@H]2[C@H](O)[C@@H](CO[P+](O)(O)O[C@@H]3[C@H](O)[C@@H](CO[P+](O)(O)O)O[C@H]3n3cnc4c(N)ncnc43)O[C@H]2n2cnc3c(N)ncnc32)[C@@H](O)[C@H]1O` (stereo not given in full), under setting [1], the IC50 is 13 nM [literature IC50, protein: interferon-induced endoribonuclease, ribonuclease L, PDB entry 1wdy] (active).

For `Oc1c(Br)cc(Br)cc1-c1[nH]c(Br)c(Br)c1Br`, under setting [1], the IC50 is 1400 nM [literature IC50, protein: Non-Mevalonate Pathway Enzyme IspD from Arabidopsis thaliana, PDB entry 4nak] (active).

Take `Oc1c(Cl)cc(Cl)cc1-c1[nH]c(Br)c(Br)c1Br`: the IC50 under setting [1] is 2200 nM [literature IC50, protein: Non-Mevalonate Pathway Enzyme IspD from Arabidopsis thaliana, PDB entry 4nal] (active).

As for `Oc1c(Br)cccc1-c1[nH]c(Br)c(Br)c1Br`, the IC50 under setting [1] was 19000 nM [literature IC50, protein: Non-Mevalonate Pathway Enzyme IspD from Arabidopsis thaliana, PDB entry 4nan] (active).

In the case of `CC(C)C[C@H](NC(=O)[C@H](CO)NC(=O)[C@H](CO)NC(=O)[C@H](CCC(=O)O)NC(=O)[C@H](Cc1ccc(O)cc1)NC(=O)[C@H](Cc1ccc(O)cc1)NC(=O)[C@H](CCCNC(N)N)NC(=O)[C@@H](N)Cc1ccccc1)C(=O)N[C@@H](CCC(=O)O)C(=O)N1CCC[C@H]1C(=O)N[C@@H](Cc1c[nH]c2ccccc12)C(=O)N[C@@H](CC(=O)O)C(=O)N[C@@H](CC(=O)O)C(=O)O` (HELM PEPTIDE1{F.[NC(N)NCCC[C@H](N[*:1])C(=O)[*:2]].Y.Y.E.S.S.L.E.P.W.D.D}$$$$V2.0), under setting [1], the 50% inhibitory concentration (IC50) is 4.9 nM [literature IC50, PDB entry 1rgj] (active).

As to `CC(C)C[C@H](NC(=O)[C@H](CO)NC(=O)[C@H](CO)NC(=O)[C@H](CCC(=O)O)NC(=O)[C@H](Cc1ccc(O)cc1)NC(=O)[C@H](Cc1ccc(O)cc1)NC(=O)[C@H](CCCNC(N)N)NC(=O)[C@@H](N)Cc1c[nH]cn1)C(=O)N[C@@H](CCC(=O)O)C(=O)N1CCC[C@H]1C(=O)N[C@@H](Cc1c[nH]c2ccccc12)C(=O)N[C@@H](Cc1ccc(O)cc1)C(=O)N1CCC[C@H]1C(=O)N[C@@H](CC(=O)O)C(=O)O` (H-H[Orn(CH(NH2)2)]YYESSLEPWYPD-OH), under setting [1], the 50% inhibitory concentration (IC50) was 120 nM [literature IC50, PDB entry 1jbd] (active).

For the compound `CC(C)C[C@H](NC(=O)[C@H](CO)NC(=O)[C@H](CO)NC(=O)[C@H](CCC(=O)O)NC(=O)[C@H](Cc1ccc(O)cc1)NC(=O)[C@H](Cc1ccc(O)cc1)NC(=O)[C@H](CCCNC(N)N)NC(=O)[C@@H](N)Cc1c[nH]c2ccccc12)C(=O)N[C@@H](CCC(=O)O)C(=O)N1CCC[C@H]1C(=O)N[C@@H](Cc1ccc(O)cc1)C(=O)N1CCC[C@H]1C(=O)N[C@@H](CC(=O)O)C(=O)O` (H-W[Orn(CH(NH2)2)]YYESSLEPYPD-OH), the IC50 under setting [1] is 2 nM [literature IC50, PDB entry 1haa] (active).

As to `C[C@@H]1Oc2ccc(CN3CC=C(c4ccc(Cl)cc4)CC3)cc2NC1=O`, the IC50 under setting [1] was 3 nM [literature IC50, protein: Poly [ADP-ribose] polymerase 1, PDB entry 4l6s] (active).

On to `COC(=O)C[C@@H](C)c1n[nH]c2nc(N)[nH]c(=O)c2c1=O`, for which, under setting [1], the IC50 is 376000 nM [literature IC50, protein: Dihydropteroate synthase, PDB entry 4d8a] (active).

For the compound `CCC(CC)Oc1cc(C(=O)O)cc(N)c1NC(C)=O`, the IC50 under setting [1] was 8.31 nM [literature IC50, protein: Neuraminidase, PDB entry 4hzz] (active).

`CCc1c(C)nc(-c2ccc(Cl)s2)nc1Nc1ccc(CC(=O)O)cc1`: under setting [1], the IC50 is 32 nM [literature IC50, protein: Catalytic Domain Of Human Phosphodiesterase 4B, PDB entry 4myq] (active).

Regarding `Cc1nc(-c2nc3ccc(Cl)cc3[nH]2)c(C)c(-c2ccccc2)c1[C@H](OC(C)(C)C)C(=O)O`, under setting [1], the 50% inhibitory concentration (IC50) was 5.03 nM [literature IC50, protein: Integrase HIV-1 IN CCD F185K/A128T, PDB entry 4o5b] (active).

As to `Cc1ccc(-c2c([C@H](OC(C)(C)C)C(=O)O)c(C)nc3ccccc23)cc1C`, the IC50 under setting [1] was 55 nM [literature IC50, protein: HIV-1 Integrase (F185K mutation), PDB entry 4e1m] (active).

Regarding `Cc1nc2ccccc2c(-c2cc(F)c3c(c2C)CCCO3)c1[C@H](OC(C)(C)C)C(=O)O`, the IC50 under setting [1] is 67 nM [literature IC50, protein: HIV-1 integrase (F185K mutation), PDB entry 4e1n] (active).

Turning to `CO[C@H](C(=O)O)c1c(C)nc2ccc(Br)cc2c1-c1ccc(Cl)cc1`, the IC50 (literature IC50, protein: HIV-1 Integrase catalytic core domain (A128T, F185K mutation), PDB entry 4jlh) is 4000 nM (active) and the IC50 (literature IC50, protein: HIV-1 Integrase, PDB entry 4dmn) was 2300 nM (active).
